Laboratory results: ChEMBL document CHEMBL3988442, “University of Dundee, Small-Polar-MMV Screening Library” (2021)
About 13,000 (27%) of roughly 48,000 compounds showed an effect of 50% or more. This is one part of the list.

System: Wolbachia pipientis
Assay: Anti-Wolbachia Cell-Based Screen
Assay type: functional
Parameters: scale not given: in the data most compounds retested in dose-response had high values
Settings: 5 µM

Structure (SMILES)	Percent Effect
O=S1(=O)[C@@H](c2ccccc2)[C@H](CO)CN1C1CC1	108.4%
O=C(C1=CCCC1)N1C[C@@H]2COC[C@]2(COCC2CC2)C1	119%
CCc1noc(CS(=O)(=O)Cc2nc(Cc3ccccc3)no2)n1	6.103%
COCC1N(C(=O)N2CCOCC2)[C@H]2CC[C@]1(O)CC2 (some centres not stated)	110.4%
CC[C@H]1N(CC2CCOCC2)CCC[C@]12CCC(=O)N2.O=C(O)C(F)(F)F	-18.34%
CC(c1cccc(S(N)(=O)=O)c1)N(C)CCOC(C)(C)C (configuration not stated)	105.4%
CN(Cc1ccc2nonc2c1)C(=O)c1ccc(C2CCCO2)s1 (configuration not stated)	-9.176%
CC(C)CCNC(=O)c1ccc(Cl)c(NS(C)(=O)=O)c1	2.284%
CC(CCN1CCCC1=O)NCc1cnc(C2CCC2)s1 (configuration not stated)	5.748%
COCc1ccc(C(=O)N2CC[C@@](O)(COC)C(C)(C)C2)o1	3.183%
Cc1ccc(NC2CCN(C(=O)CCC3CCCO3)CC2)nn1 (configuration not stated)	-9.533%
CN1CCOC(CNCc2coc(-c3cccc(Cl)c3)n2)C1 (configuration not stated)	93.12%
CN(CC1CC1)c1ccc2ccc(C(=O)NCCc3ccccc3)cn12	99.05%
O=C(NCCSC1CCCC1)c1cc(Cl)ccn1	3.584%
CCCc1n[nH]c(C2CN(C(=O)Cc3ccc(C)nc3)CCO2)n1 (configuration not stated)	-3.481%
Cc1c(CNCC(C)Oc2cccnc2)c2ccccc2n1CC(N)=O (configuration not stated)	60.46%
CCCc1n[nH]c(C2CN(Cc3nnc(C4CC4)o3)CCO2)n1 (configuration not stated)	-2.84%
COc1ccc(C(C)NCc2c[nH]nc2C)cc1OC.Cl (configuration not stated)	-6.737%
COCc1nc(CNC2CCCc3c2cnn3C(C)(C)C)cs1 (configuration not stated)	-7.69%
O=C(O)C(F)(F)F.O=C([C@@H]1COC[C@H]2CN(CC3CC3)C[C@H]21)N1CCC(F)CC1	-0.2992%
Cc1noc(CCCC(=O)NCC(c2ccco2)N2CCCC2)n1 (configuration not stated)	1.423%
COCCNC(=O)CCc1c(C)nn(-c2nc(C)c(C)c(=O)[nH]2)c1C	-2.178%
CCc1nc(CN2CCCN(C(=O)C3CCC3)CC2)cs1	7.838%
Cn1cc(CN2C[C@@H]3COC[C@]3(C(=O)NCCc3ccccc3)C2)cn1.O=C(O)C(F)(F)F	92.46%
O=C(NC1CC1)[C@H]1CC[C@@H]2[C@@H](CCN2c2ncc(F)cn2)O1.O=C(O)C(F)(F)F	-10.92%
COc1ccc(C(=O)N2CCN(C(=O)c3csc(C(C)C)n3)CC2)cc1	-4.051%

Structure (SMILES)	Percent Effect
CC(CCc1ccc(F)c(F)c1)NS(=O)(=O)Cc1ccon1 (configuration not stated)	102%
CCS(=O)(=O)N1C[C@H]2CN(CC3CC3)C(=O)[C@H]2C1	114.7%
COc1c(CNC2CCCc3ccccc32)c(C)nn1C (configuration not stated)	-3.62%
CC(C)OC[C@H]1CCC[C@]12CN(C(=O)C1CCOCC1)CCO2	106.2%
CCCc1cc(C(=O)N2CCC3(CCCNC3=O)C2)cs1 (configuration not stated)	9.333%
CS(=O)(=O)CCS(=O)(=O)Cc1cc(Cl)c2c(c1)OCCCO2	-7.786%
CS(=O)(=O)Cc1noc(CN(Cc2ccco2)c2ccccc2)n1	-3.718%
CN(C)S(=O)(=O)N1CCN(C(=O)OC(C)(C)C)CC12CCCCC2	120.5%
O=c1cc(N2CCCC2)cnn1Cc1noc(C2CCCO2)n1 (configuration not stated)	-13.05%
O=C(O)C(F)(F)F.O=C([C@@H]1COC[C@H]2CN(C3CCCC3)C[C@H]21)N1CCCO1	17.11%
O=C(CCn1cc(Cl)cn1)N1CCC2(CC1)[C@H](O)C[C@@H]2OCCO	-14.25%
Cc1nn(C)c2c(N3CCN(C(=O)c4ccccc4)CC3)ncnc12	3.277%
CN(C)Cc1ccccc1NC(=O)c1ccc(C#N)cc1	4.666%
COc1ccc(C(=O)NCC(c2cccn2C)N2CCN(C)CC2)cc1 (configuration not stated)	104.9%
Cc1ccc(-c2nc(CC(=O)NCC3CCCOC3)cs2)o1 (configuration not stated)	16.72%
CC(C)CC(=O)N1CCC2(CC1)NC(=O)[C@H]1CN(C(=O)N(C)C)C[C@H]12	-16.51%
CCCSCC(=O)N1C[C@H]2CC[C@@H]1CN(c1ncccn1)C2	28.59%
CC(NC(=O)c1cc2n(n1)CCCN(C(C)C)C2)c1cn2ccsc2n1 (configuration not stated)	13.56%
Cc1cnn(CCNCc2nccn2Cc2ccccc2)c1	6.467%
Cc1nc2n(n1)CC(NCC(=O)NCC1(c3ccccc3)CC1)CC2 (configuration not stated)	-4.512%
CC(=O)N1CC2(CCN(C(=O)c3cccc4[nH]ccc34)CC2)C1	-2.889%
CN(Cc1ccccc1)C(=O)[C@@H]1Cc2[nH]cnc2CN1C	13.33%
CC(C)(C)NC(=O)Cn1nc(C2CC2)cc(C(F)(F)F)c1=O	-6.94%
COc1cc(C)cc(OC)c1C(C(=O)O)N(C)Cc1c(C)nn(C)c1C (configuration not stated)	77.2%
Cc1[nH]ccc1C(=O)N[C@H]1CN(CCO)C[C@@H]1C1CC1	-10.03%
CCC1=N[C@@]2(CC[C@@H]3CN(S(=O)(=O)CC(C)C)C[C@@H]32)C(=O)N1CC	2.129%
